The source of these data is publication PMC5540273 (PLoS ONE, 2017).

The subject of test [1] is SRMS. To be noted: concentration: 1 μM, replicates: in singlicate, n = 1.
Test [2] relates to SRPK1. To be noted: concentration: 1 μM, replicates: in singlicate, n = 1.
Test [3] relates to SRPK2. The following applies: concentration: 1 μM, replicates: in singlicate, n = 1.
Test [4] relates to SRPK3. To be noted: concentration: 1 μM, replicates: in singlicate, n = 1.
Test [5] deals with STK16. To be noted: concentration: 1 μM, replicates: in singlicate, n = 1.
Test [6] relates to STK33. The following applies: concentration: 1 μM, replicates: in singlicate, n = 1.
Test [7] relates to STK35. To be noted: concentration: 1 μM, replicates: in singlicate; n = 1.
For test [8], the system named is STK36. The following applies: concentration: 1 μM, replicates: in singlicate, n = 1.
The subject of test [9] is STK39. To be noted: concentration: 1 μM, replicates: in singlicate, n = 1.
The test system of test [10] is SYK. To be noted: concentration: 1 μM, replicates: in singlicate, n = 1.
Test [11] concerns SgK110. The following applies: concentration: 1 μM, replicates: in singlicate; n = 1.
Test [12] concerns T1, TAK1.
T1 construct: gene MAP3K7
To be noted: concentration: 1 μM, replicates: in singlicate, n = 1.

Test [13] has as its system TAOK1. To be noted: concentration: 1 μM, replicates: in singlicate; n = 1.
For test [14], the system named is TAOK2. To be noted: concentration: 1 μM, replicates: in singlicate, n = 1.
The subject of test [15] is TAOK3. The following applies: concentration: 1 μM, replicates: in singlicate, n = 1.
Test [16] relates to TBK1. The following applies: concentration: 1 μM, replicates: in singlicate, n = 1.
Test [17] relates to TEC. The following applies: concentration: 1 μM, replicates: in singlicate; n = 1.
For test [18], the system named is TESK1. The following applies: concentration: 1 μM, replicates: in singlicate, n = 1.
For test [19], the system named is TGFBR1. The following applies: n = 1.
The subject of test [20] is TGFBR2. To be noted: concentration: 1 μM, replicates: in singlicate; n = 1.
[21] abbreviates: concentration: 1 μM, replicates: in singlicate.

Molecules are shown by their SMILES. Several values for one entry are separate records, joined by “and”; a condition that tells them apart may be missing. Equal values may be shown once. Read-outs that look alike come from different tables or passages of the source.
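Also: KINOMEscan kinase panel screen.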

In the case of `Cl.Cl.c1ccc(-c2cc3ccncc3cc2OC2CCNCC2)cc1` [GSK1122999], the “%Inh” value was 0% in test [1]; 3% in [2]; 0% in [3]; 0% in test [4]; 0% in [5]; 100% in [6]. The “%Inh” value in test [7] worked out at 0%; in test [8] it was 88%; in test [9], 0%; in test [10], 19%; in test [11], 0%; in test [12], 0%. Besides, the “%Inh” value was 0% in test [13]; 0% in test [14]; 4% in test [15]; 21% in [16]; 12% in [17]; 7% in [18]. The results for the “%Inh” value in [19] (setting [21]) and in [20] were 2% and 0%, respectively.
In the case of `Nc1nc(-c2ccc3c(N)n[nH]c3c2)cc(N2CCC[C@@H](C(=O)Nc3ccccc3)C2)n1.O=C(O)C(F)(F)F.O=C(O)C(F)(F)F` [GSK2288359], the “%Inh” value is 0% in test [1]; 34% in test [2]; 0% in test [3]; 25% in test [4]; 18% in [5]; 0% in test [6]. Besides, the “%Inh” value in test [7] came to 0%; in test [8] it was 0%; in test [9] it was 1%; in [10] it was 0%; in [11], 0%; in test [12], 5%. The “%Inh” value in [13] came out at 0%; in [14] it was 0%; in test [15], 0%; in test [16], 31%; in test [17] it was 0%; in [18], 18%. For the same compound, the “%Inh” value in test [19] (setting [21]) was determined as 22%; in test [20], 0%.
With `Cc1cccc(-c2nc(Nc3ccc4[nH]nnc4c3)c3ccccc3n2)n1` [GW867587], the “%Inh” value worked out at 10% in test [1]; 0% in test [2]; 0% in test [3]; 7% in test [4]; 0% in test [5]; 0% in test [6]. Besides, the “%Inh” value in test [7] is given as 0%; in test [8], 0%; in [9], 0%; in test [10], 0%; in test [11] it was 19%; in [12], 0%. The “%Inh” value in test [13] is listed as 0%; in test [14], 0%; in test [15], 0%; in test [16] it was 14%; in test [17], 0%; in [18], 0%. The “%Inh” value in [19] (setting [21]) came out at 32%; in test [20], 0%.
With `O=C(CCO)NCCn1ccc2ncnc(Nc3ccc(Oc4cccc(C(F)(F)F)c4)c(Cl)c3)c21`, the “%Inh” value in [1] was 0%; in [2], 0%; in [3] it was 0%; in test [4] it was 4%; in [5] it was 8%; in [6], 0%. Further, the “%Inh” value in [7] stood at 5%; in test [8] it was 0%; in test [9], 0%; in test [10], 4%; in test [11], 0%; in [12], 0%. Moreover, the “%Inh” value is recorded as 0% in test [13]; 10% in [14]; 0% in test [15]; 16% in [16]; 0% in [17]; 6% in test [18]. Also, the “%Inh” value in test [19] (setting [21]) and in [20] was 0% each time.
For the compound `Cl.c1ccc(Cn2ncc3cc(Nc4ncnc5ccccc45)ccc32)cc1` [GW273749], the “%Inh” value in [1] is reported as 0%; in test [2] it was 16%; in [3], 0%; in test [4], 0%; in test [5], 40%; in test [6], 0%. Also, the “%Inh” value is recorded as 0% in test [7]; 0% in test [8]; 0% in test [9]; 18% in test [10]; 0% in [11]; 0% in test [12]. For the same compound, the “%Inh” value in [13] was 0%; in test [14], 0%; in test [15] it was 0%; in test [16], 23%; in test [17] it was 0%; in test [18] it was 0%. For the same compound, the “%Inh” value is listed as 6% in [19] (setting [21]) and 0% in test [20].
For the compound `Nc1nc(-c2ccc3c(N)n[nH]c3c2)cc(N2CCCCC2)n1` [GSK2228768], the “%Inh” value is 0% in test [1]; 45% in test [2]; 0% in [3]; 0% in [4]; 5% in [5]; 0% in test [6]. Besides, the “%Inh” value in test [7] is 0%; in test [8] it was 0%; in test [9], 0%; in [10], 8%; in test [11] it was 0%; in [12] it was 0%. In addition, the “%Inh” value in test [13] was found to be 0%; in [14], 0%; in [15], 0%; in test [16], 23%; in test [17] it was 2%; in test [18], 0%. The “%Inh” value in [19] (setting [21]) and in test [20] was 0% in each case.
Take `O=C(Nc1ccccc1)Nc1ccc(Oc2ccc3nccn3n2)cc1`: the “%Inh” value in test [1] was determined as 3%; in test [2], 28%; in test [3], 16%; in test [4], 16%; in test [5], 0%; in [6] it was 9%. For the same compound, the “%Inh” value in test [7] turned out to be 0%; in [8], 0%; in test [9] it was 0%; in test [10], 6%; in [11], 27%; in test [12] it was 0%. Also, the “%Inh” value in test [13] is given as 0%; in test [14], 5%; in test [15], 0%; in [16], 34%; in test [17], 10%; in test [18], 11%. The results for the “%Inh” value in [19] (setting [21]) and in test [20] were 0% and 27%, respectively.
As to `C[C@@H]1CCN(C(=O)CO)C[C@@H]1N(C)c1ncnc2[nH]ccc12`, the “%Inh” value in test [1] turned out to be 0%; in test [2], 24%; in test [3] it was 0%; in test [4] it was 0%; in [5], 0%; in test [6] it was 2%. Further, the “%Inh” value in [7] was found to be 4%; in [8] it was 0%; in test [9], 0%; in test [10], 3%; in [11], 0%; in test [12], 27%. The “%Inh” value in test [13] worked out at 0%; in test [14], 0%; in [15] it was 0%; in test [16], 1%; in test [17], 3%; in [18], 12%. For the same compound, the “%Inh” value came out at 7% in test [19] (setting [21]) and 4% in test [20].
Consider `FC(F)(F)c1ccc(-c2cc(-c3c[nH]nc3-c3ccccn3)ccn2)cc1` [GW599550], for which the “%Inh” value came out at 0% in test [1]; 24% in test [2]; 13% in test [3]; 2% in test [4]; 10% in [5]; 0% in [6]. Also, the “%Inh” value is on record as 0% in test [7]; 0% in test [8]; 0% in test [9]; 44% in test [10]; 0% in test [11]; 28% in test [12]. Moreover, the “%Inh” value in test [13] was 0%; in test [14], 0%; in [15], 0%; in [16], 18%; in test [17], 0%; in test [18], 17%. For the same compound, the “%Inh” value was 88% in test [19] (1 µM) and 77% in test [20].
Turning to `COc1ccc(-c2nc3n(c2-c2ccncc2)CCC3)cc1` [SKF-104493], the “%Inh” value is 12% and 13% in test [1] (1 µM); 0% and 1% in [2] (1 µM); 16% and 0% in test [3] (1 µM); 35% and 0% in test [4] (1 µM); 21% and 9% in test [5] (1 µM); 0% and 8% in [6] (1 µM). For the same compound, the “%Inh” value is 0% in test [7]; 35% and 43% in [8] (1 µM); 0% and 16% in test [9] (1 µM); 1% and 48% in [10] (1 µM); 0% in test [11]; 0% and 31% in test [12] (1 µM). Also, the “%Inh” value is 0% in test [13]; 26% and 10% in test [14] (1 µM); 5% and 0% in test [15] (1 µM); 13% and 17% in [16] (1 µM); 0% in test [17]; 1% and 24% in [18] (1 µM). The “%Inh” value is 37% and 31% in test [19] (concentration: 1 μM, replicates: in singlicate, 1 µM); 0% in [20].
